UBC9 SUMO inh – inhibitors of human SUMOylation (UBC9). AID 2006. inhibition, % at 35 µM. hit rate 0.36% among 290,000. HTRF SUMOylation assay, SAE1/SAE2 + UBC9, in vitro. P63279; in the data active = inhibition above about 50%, passing the limit was not always enough
NR3A LBD binder – modulators (binders) of human NR3A ligand-binding domain. NR3A LBD differential scanning fluorimetry, Tm shift; 0% = protein alone, 100% = glycine-bound protein. Tm shift relative to glycine control, % at 25 µM. hit rate 2.5% among 340,000. AID 1259313;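 active = melting temperature shift of at least 10% of the positive control shift, at one fixed dose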
UBC13 polyUb – human UBC13 polyubiquitination inhibition; AID 485273; UBC13 polyubiquitin chain formation, TR-FRET; P61088; inhibition, % at 20 µM; hit rate 0.47% among 330,000; in the data active = inhibition above about 45%, passing the limit was not always enough
Target sequence (P61088 whole entry, looked up): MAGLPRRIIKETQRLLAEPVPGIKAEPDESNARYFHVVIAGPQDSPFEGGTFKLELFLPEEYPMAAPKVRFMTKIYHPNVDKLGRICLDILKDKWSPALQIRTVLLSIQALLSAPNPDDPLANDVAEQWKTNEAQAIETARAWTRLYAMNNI
HGIII-sPLA2 inh – Blocks human group III sPLA2 activity | Q9NZ20 | QFRET BODIPY PC-A2 liposome hydrolysis, fluorescence | inhibition, % at 12.2 µM | hit rate 0.56% among 370,000 | AID 743126;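 active = inhibition above mean plus 3 SD of compounds lying within the high and low control bounds, cut at about 19% in these data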;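 also: 0% = median of test compound wells and 100% = no enzyme DMSO wells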
Target sequence (Q9NZ20 whole entry, looked up): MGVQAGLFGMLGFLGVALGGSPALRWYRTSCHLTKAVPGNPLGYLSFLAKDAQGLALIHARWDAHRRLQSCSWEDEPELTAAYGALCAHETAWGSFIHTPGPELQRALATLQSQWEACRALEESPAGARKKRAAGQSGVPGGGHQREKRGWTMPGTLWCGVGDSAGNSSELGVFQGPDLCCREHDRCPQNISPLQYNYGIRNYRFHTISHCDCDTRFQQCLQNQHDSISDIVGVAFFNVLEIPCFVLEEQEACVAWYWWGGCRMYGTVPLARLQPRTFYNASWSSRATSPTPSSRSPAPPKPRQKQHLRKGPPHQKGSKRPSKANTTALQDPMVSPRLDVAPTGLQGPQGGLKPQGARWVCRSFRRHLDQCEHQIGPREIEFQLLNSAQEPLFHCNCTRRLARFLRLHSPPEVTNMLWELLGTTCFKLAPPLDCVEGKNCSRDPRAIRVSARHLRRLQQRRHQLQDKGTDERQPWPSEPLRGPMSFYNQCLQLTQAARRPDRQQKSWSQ
sPLA2 confirm – human GIII-sPLA2 inhibition, confirmation; recombinant hGIII-sPLA2, BODIPY PC-A2 QFRET fluorescence; inhibition, % at 12.2 µM; shares compounds with HGIII-sPLA2 inh; hit rate 34% among 2,000;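 active = mean inhibition across triplicates above the hit cutoff set in the earlier primary screen, cut at about 19% in these data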;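 also: 0% = enzyme with DMSO and 100% = DMSO wells lacking enzyme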
BODIPY interf – 535nm fluorescence interference, HGIII-sPLA2 counter-screen; hit rate 8.5% among 2,000; shares compounds with HGIII-sPLA2 inh; inhibition, % at 12.2 µM; BODIPY FL product fluorescence interference, QFRET;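 active = average inhibition above the solvent-only control mean plus 3 SD, cut at about 6% in these data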;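 also: 0% = DMSO with substrate plus product and 100% = DMSO with substrate alone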
535nm interf DR – 535nm optical interference dose response, HGIII-sPLA2 counter-screen; shares compounds with HGIII-sPLA2 inh; BODIPY FL product fluorescence interference, cell-free; IC50, µM; 240 tested, under 10 active; AID 743455;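 active = IC50 at or below 10 µM; inactive = IC50 above 10 µM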
Active calls of the source: *; nt = no result given. Most compounds without a hit are left out; they make up all but 3.3% or so of the library.

SMILES	UBC9 SUMO inh	NR3A LBD binder	UBC13 polyUb	HGIII-sPLA2 inh	sPLA2 confirm	BODIPY interf	others
O=C(Cc1ccccc1)N[C@@H]1c2ccccc2CC[C@@H]1OCc1ccccc1	nt	0.2	nt	2.8	nt	nt
Cc1ccc(-c2nnc(Nc3ccc(CC(N)=O)cc3)c3ccccc23)cc1S(=O)(=O)NCC1CCCO1 (stereo not given)	24.5	-0.9	-7.1	19.3*	-2.7	-26.0
Cc1cc(NS(=O)(=O)c2ccc(NC(=O)CSc3nnc(-c4cnccn4)n3-c3ccccc3)cc2)nc(C)n1	nt	nt	nt	0.7	nt	nt
CCC(C)c1ccccc1NC(=O)COC(=O)c1ccc2[nH]c3c(c2c1)CCCC3 (stereo not given)	-21.1	7.4	8.1	-66.2	nt	nt
CCCn1c(=O)c2ccccc2n2c(SCCOc3ccc(C)cc3)nnc12	32.7	0.3	6.3	19.4*	10.4	-14.3
COc1ccc2c(c1)CN1C(=O)N(Cc3ccccc3)S(=O)(=O)CC21 (stereo not given)	nt	nt	nt	6.8	nt	nt
Cc1ccccc1NC(=O)C1CCCN1S(=O)(=O)c1cccnc1 (stereo not given)	nt	nt	nt	4.5	nt	nt
O=C(NN1C(=O)c2ccccc2NC1c1ccccn1)c1ccc([N+](=O)[O-])cc1 (stereo not given)	4.4	-7.7	6.3	24.9*	8.8	-4.8
CC(=O)Nc1ccc(OCc2cccc([N+](=O)[O-])c2)cc1	3.6	-1.3	8.1	-2.2	nt	nt
COc1ccc(NC(=S)NC(NC(=O)c2cccc(Cl)c2)C(Cl)(Cl)Cl)c([N+](=O)[O-])c1 (stereo not given)	-6.6	12.6*	-39.9	28.9*	52.1*	11.8*
CN(CC(=O)O/N=C(\N)c1ccc([N+](=O)[O-])cc1)S(=O)(=O)c1ccccc1	-2.3	0.7	19.8	2.3	nt	nt
CC(=O)N1CCCN(S(=O)(=O)c2ccc3c(c2)n(C)c(=O)c(=O)n3C)CC1	nt	nt	nt	2.3	nt	nt
CCCCN(CCCC)C(=S)NC(=O)c1ccccc1Cl	28.7	-1.9	19.2	30.2*	10.8	-0.6
COCCCn1cc(CN2CC=CS2(=O)=O)nn1	nt	nt	nt	21.1*	-0.4	-5.8
COc1ccc(Cn2ccc3ccc(-c4ccc5ccn(Cc6ccccc6F)c5c4)cc32)cc1	nt	nt	nt	19.8*	12.7	4.6
CCOC(=O)C(=O)Nc1ccc([N+](=O)[O-])cc1OC	17.7	-1.6	1.2	23.4*	-0.8	-1.2
COC(=O)C[C@H]1CC[C@@H]2[C@H](COc3ccc(NC(=O)c4ccccc4OC)cc3C(=O)N2C)O1	nt	nt	nt	8.3	nt	nt
COC(=O)NCC(c1ccco1)N1CCN(c2ccc(OC)cc2)CC1 (stereo not given)	4.5	1.5	-8.5	4.3	nt	nt
COC(=O)C1CCN(C(=O)C2CC(=O)N(c3ccc(OC)cc3)C2c2ccc(OC)cc2)CC1 (stereo not given)	nt	nt	nt	-1.6	nt	nt
O=C(NNC(=S)Nc1ccc(Br)cc1)c1ccccc1Br	-87.6	1.7	-12.9	34.9*	26.4*	8.2*
Cc1ccc2sc(C)[n+](CCC(C)S(=O)(=O)[O-])c2c1 (stereo not given)	-2.1	-0.7	0.9	19.6*	-4.4	0.2
OC(COCc1ccc(Cl)cc1)CN1CCc2ccccc2C1 (stereo not given)	-0.2	-1.5	4.2	23.2*	0.2	-22.4
c1ccc(-c2ccc(CNc3nc(-c4ccccn4)nnc3-c3ccccc3)cc2)cc1	nt	nt	nt	26.9*	-0.7	-30.8
Cc1occc1-c1nnc(SCC(=O)Nc2ccc3ncccc3c2)n1-c1ccccc1	nt	nt	nt	-11.5	nt	nt
S=c1[nH]nc(-c2cccc(Cl)c2)n1Cc1ccccc1	13.7	-2.9	33.2	11.7	nt	nt
SMILES	UBC9 SUMO inh	NR3A LBD binder	UBC13 polyUb	HGIII-sPLA2 inh	sPLA2 confirm	BODIPY interf	others
O=[N+]([O-])c1ccc(N/N=C/c2cccc(O)c2O)c(S(=O)(=O)N2CCOCC2)c1	50.9*	30.4*	-24.4	30.8*	39.1*	15.3*
CCN(CC)C(=O)/C(=C/c1ccc2c(c1)OCO2)NC(=O)c1ccc(Br)cc1	11.3	-1.1	-17.8	20.4*	3.7	-15.0
COC(=O)[C@]12C[C@H](CC(=O)NCCCCc3ccccc3)C(=O)N(Cc3ccco3)C1=C[C@H](C(C)C)O[C@@H]2C1CC1	nt	nt	nt	-13.4	nt	nt
COCCn1c(C)cc(C(=O)CSc2cc(C)c3ccccc3n2)c1C	4.1	6.9	-2.3	-10.8	nt	nt
C=CCN1C(=O)[C@@H](CC(=O)N2CCC(c3ccccc3)CC2)[C@]2(C(=O)OC)CCCCC=C12	nt	nt	nt	-6.1	nt	nt
CCCCCn1c(SCC(=O)OCC)nc2cc(C(=O)N3CCC(C(N)=O)CC3)ccc2c1=O	11.4	-1.3	8.3	1.1	nt	nt
O=C(NNC(=S)NC1CCCCC1)c1ccccc1Br	-91.9	-0.3	-10.2	21.3*	29.3*	-2.8	535nm interf DR=>122
CC(CCl)n1c(=O)c2ccccc2n1C(=O)c1ccccc1 (stereo not given)	nt	nt	nt	24.3*	3.8	-9.7
COC(=O)c1ccc(NC(=O)CCN2CCOCC2)cc1	8.3	0.9	0.1	22.0*	-11.4	-4.5
Cc1cccc(C(=O)Nc2ccc3ccccc3c2)c1	-21.6	8.7	-5.4	-8.4	nt	nt
CCOc1ccc(C2CC(c3ccc(CC)cc3)Nc3nc(N)nn32)cc1 (stereo not given)	4.3	3.0	9.0	21.6*	0.4	-14.9
CC(c1ccccc1)N(NC(=O)C(O)(c1ccccc1)c1ccccc1)C(=O)c1ccccc1 (stereo not given)	26.0	-2.9	5.7	21.9*	13.3	-18.8
O=C(/C=C/c1ccc(F)cc1)Nc1cc(S(=O)(=O)N2CCOCC2)ccc1N1CCOCC1	nt	nt	nt	12.8	nt	nt
S=C(/N=c1/sccn1Cc1ccccc1)NC1CC1	4.6	-1.6	21.7	19.7*	17.8	-5.6
CN(C)c1ccc(-c2cc(O)c3ncccc3c2)cc1	nt	-7.3	-24.5	26.5*	17.7	-7.0
COC(=O)c1cc(-c2cccc(OCc3ccccc3)c2)c(=O)n2c1CCC2	nt	nt	nt	-0.1	nt	nt
CCc1ccc(C(=O)NCc2ccc(Cl)cc2)cc1	-4.3	5.3	12.3	20.5*	6.6	-6.5
CCCC[C@@H]1C(=O)N2N=Cc3cc(C)c(C)cc3[C@H]2N2N=Cc3cc(C)c(C)cc3[C@@H]12	nt	nt	nt	20.5*	-6.3	-23.2
COc1ccc(CNS(=O)(=O)c2ccc(F)c(C(=O)Nc3ccccc3OC)c2)cc1	15.0	0.9	18.4	8.4	nt	nt
COC(=O)c1cc(-c2ccc(C)c3ccccc23)c(=O)n2c1CCC2	nt	nt	nt	-7.7	nt	nt
CCN(CC)c1ccc(/C=N/N(c2ccccc2)c2ccccc2)c(O)c1	20.4	2.4	-10.2	3.9	nt	nt
CCOC(=O)N1CCN(C(=O)CSc2nc(CC)nc3c2c(=O)n(C)c(=O)n3C)CC1	16.2	0.1	4.2	20.6*	-0.9	-19.5
COc1cc([N+](=O)[O-])c(OC)cc1SCc1n[nH]c(=S)n1-c1ccc(F)cc1	5.5	1.2	-4.2	22.2*	35.8*	5.6
CC(C)C[C@@H](CN1CCCC1CN1C(=S)NC[C@@H]1Cc1ccccc1)N1C[C@H](Cc2ccccc2)N(CC2CCCCCC2)C1=S (stereo not given in full)	nt	nt	nt	-2.8	nt	nt
